Only some compounds are listed: those with a hit (about 10% of all), similar ones and a draw of the others.
CtBP-E1A inh: inhibitors of CtBP/E1A interaction. AID 651724. AlphaScreen GST-E1A/His-CtBP binding, 1536-well; stronger effect = lower value. activity change, % (test concentration not listed). 340,000 tested, 0.49% active; in the data active means activity change below about -65%; inconclusive means mostly about -30% to -63%; further: on the % scale 0 is the no-effect control and ±100 the full control effect
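Protein mix (5X: 125 nM each GST-E1A, His-CtBP) was incubated with pinned compound 2 h at 37 deg C in dark, in 50 mM Tris pH 8.0 buffer with 300 mM NaCl. Glutathione donor and nickel acceptor beads followed; AlphaScreen signal read after 1 h.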
HP1b binding inh: inhibitors of HP1-beta chromodomain binding to methylated histone tails | P83916 | AlphaScreen HP1-beta / biotin-H3K9me3 peptide binding | Potency, µM (doses to about 114 µM), for the others: at the top dose activity change, negative = inhibition, most hits filed as inhibitors | 390,000 tested, 0.56% active; further: potency means the concentration at half of the fitted maximal effect; nearly all actives have a fitted effect of over 70% in size
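Compound inhibition of the preformed complex between 50 nM HP1-beta and 50 nM biotinylated H3K9me3 peptide was read by AlphaScreen. Buffer was PBS pH 7.4 with 0.01% Tween-20. Incubations ran 30 min at room temperature, with 10 ug/mL donor/acceptor beads.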
Six1-Eya2 blk: inhibitors of human Six1/Eya2 interaction | Q15475+O00167 | 360,000 tested, 0.56% active | AID 651725 | activity change, % (no concentration beside the values) | AlphaScreen GST-Six1/His-Eya2 binding, biochemical; stronger effect = lower value; in the data active means activity change below about -65%; inconclusive means mostly about -30% to -63%; further: on the % scale 0 is the no-effect control and ±100 the full control effect
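Six1/Eya2 binding was read as AlphaScreen signal after compounds were pinned into GST-Six1 plus His-tagged Eya2 (5X stock 250/500 nM) in pH 8.0 Tris/NaCl/TCEP buffer, beads added, then incubated 1 h, 37 C, dark.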
BAZ2B inh: BAZ2B (human) inhibition; Q9UIF8; AID 504333; AlphaScreen BAZ2B-H3K14Ac peptide displacement; Potency, µM (doses to about 114 µM), inactives show top-dose activity change, negative = inhibition, usual class: inhibitors; 360,000 tested, 4.4% active; further: potency means the concentration at half of the fitted maximal effect; on the % scale 0 is the no-effect control and ±100 the full control effect; nearly all actives have a fitted effect of over 60% in size
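Protein-peptide AlphaScreen: BAZ2B 50 nM, b-H3K14Ac 50 nM, 1x PBS pH 7.4 + 0.01% Tween-20. Preincubation 30 min RT; cpd 30 min RT (top 110 uM); beads 20 min RT, light-protected.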
G9a inh: G9a (human) methyltransferase inhibition. G9a H3K9 monomethylation, AlphaScreen, 2 h. Potency, µM (doses to about 102 µM), for the others: top-dose activity, negative = inhibition, actives largely listed as inhibitors. 350,000 tested, 8.8% active; further: potency means the concentration at half of the fitted maximal effect; on the % scale 0 is the no-effect control and ±100 the full control effect; nearly all actives have a fitted effect of over 75% in size
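Chemiluminescent proximity detection of H3K9 monomethylation, read after 10 min bead incubation in the dark. Reaction: 20 nM G9a, 500 nM biotin-H3K9 peptide, 20 uM SAM cofactor, 2 h, room temperature, following 15 min enzyme-compound preincubation.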
JMJD2A Tudor: blocks the human JMJD2A Tudor domain; Potency, µM (top dose mostly 114 µM), for inactives: top-dose activity change, negative = inhibition, hits mostly inhibitors; AID 504339; AlphaScreen JMJD2A-Tudor / H3K4me3 peptide binding; 390,000 tested, 4.4% active; O75164; further: potency means the concentration at half of the fitted maximal effect; on the % scale 0 is the no-effect control and ±100 the full control effect; nearly all actives have a fitted effect of over 50% in size
Target sequence (O75164 whole entry, looked up, the tested form may be a part): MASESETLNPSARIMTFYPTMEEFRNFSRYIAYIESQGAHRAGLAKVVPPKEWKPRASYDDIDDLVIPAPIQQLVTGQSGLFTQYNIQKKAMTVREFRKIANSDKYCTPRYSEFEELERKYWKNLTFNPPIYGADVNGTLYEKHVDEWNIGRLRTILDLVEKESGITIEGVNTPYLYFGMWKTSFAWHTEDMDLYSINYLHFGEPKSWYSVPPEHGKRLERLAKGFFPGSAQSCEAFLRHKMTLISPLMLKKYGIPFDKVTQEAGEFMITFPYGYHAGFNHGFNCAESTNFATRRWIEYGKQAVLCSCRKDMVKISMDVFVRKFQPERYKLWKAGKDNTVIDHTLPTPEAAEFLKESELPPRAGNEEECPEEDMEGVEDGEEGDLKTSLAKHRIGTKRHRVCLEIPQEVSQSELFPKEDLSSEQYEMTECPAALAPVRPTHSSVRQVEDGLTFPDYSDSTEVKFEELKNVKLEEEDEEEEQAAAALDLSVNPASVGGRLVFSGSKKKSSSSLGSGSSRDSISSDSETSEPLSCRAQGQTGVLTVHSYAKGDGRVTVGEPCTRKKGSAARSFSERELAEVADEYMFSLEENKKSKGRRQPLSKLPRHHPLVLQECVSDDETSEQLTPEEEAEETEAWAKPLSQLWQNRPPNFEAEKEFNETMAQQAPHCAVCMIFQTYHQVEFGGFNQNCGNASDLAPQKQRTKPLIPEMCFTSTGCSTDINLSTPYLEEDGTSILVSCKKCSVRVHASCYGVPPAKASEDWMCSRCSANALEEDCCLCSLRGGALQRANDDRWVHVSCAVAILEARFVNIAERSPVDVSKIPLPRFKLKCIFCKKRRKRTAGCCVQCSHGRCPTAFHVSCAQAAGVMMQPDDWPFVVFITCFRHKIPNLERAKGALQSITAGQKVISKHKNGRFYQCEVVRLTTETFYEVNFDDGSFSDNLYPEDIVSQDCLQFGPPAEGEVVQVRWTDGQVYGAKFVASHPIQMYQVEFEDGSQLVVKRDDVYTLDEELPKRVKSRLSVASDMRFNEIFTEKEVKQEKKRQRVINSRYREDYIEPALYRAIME
Active calls of the source: *; [ ] = remark or other dose. Unless noted, the call rests on the fitted dose curve; in most records, active means well fitted inhibition curve with a large enough effect; inconclusive means small, poorly fitted or top-dose-only effect; inactive means no such curve, though single readings can be large or run the other way.

Results for Cc1c(C(=O)N(C)C2CCCCC2)sc2nc3ccc(N)cc3n12 ?
G9a inh: 25µM*

What do the screens show for `Cc1cccc(C(=O)NNS(=O)(=O)c2ccc(F)cc2)c1`?
CtBP-E1A inh: -13; HP1b binding inh: 25%; Six1-Eya2 blk: -4; BAZ2B inh: -9%; JMJD2A Tudor: -3%

Results for O=C(OCC(=O)N1CCCc2ccccc21)c1ccc(C(F)(F)F)cc1 ?
CtBP-E1A inh: 3; HP1b binding inh: 104%; Six1-Eya2 blk: 14; BAZ2B inh: 24%; G9a inh: 53%; JMJD2A Tudor: 23%

What do the screens show for `CCN1CCN(C(=O)c2ccc(Cl)c(S(=O)(=O)N(C)c3ccccc3)c2)CC1`?
CtBP-E1A inh: 2; HP1b binding inh: 14%; Six1-Eya2 blk: 3; BAZ2B inh: -1%; G9a inh: 18µM*; JMJD2A Tudor: -9%

Results for Cc1cc(/C=C2/C(=O)N(C)C(=S)N2C)ccc1N1CCCC1 ?
CtBP-E1A inh: inconclusive; HP1b binding inh: 35µM*; Six1-Eya2 blk: inconclusive; BAZ2B inh: 14µM*; G9a inh: 8.9µM*; JMJD2A Tudor: 14µM*

What do the screens show for `COc1cc(Cl)ccc1OC1(C)CCN(Cc2ccc(SC)cc2)C1` (stereo not given)?
CtBP-E1A inh: -17; Six1-Eya2 blk: -11

Results for S=P(c1ccc(N2CCOCC2)cc1N1CCOCC1)(N1CCOCC1)N1CCOCC1 ?
CtBP-E1A inh: 0; HP1b binding inh: inconclusive; Six1-Eya2 blk: 20; BAZ2B inh: -30%; G9a inh: 10µM*; JMJD2A Tudor: -32%

What do the screens show for `NS(=O)(=O)c1ccc(NC(=O)/C=C/c2ccco2)cc1`?
CtBP-E1A inh: -6; HP1b binding inh: inconclusive; Six1-Eya2 blk: -12; BAZ2B inh: -29%; G9a inh: 45µM*; JMJD2A Tudor: -28%

What do the screens show for `CC(=O)N(C)c1ccc(NCc2cc(=O)oc3cc(C)c(O)cc23)cc1`?
HP1b binding inh: 5%; Six1-Eya2 blk: 0; BAZ2B inh: -20%; G9a inh: -41%; JMJD2A Tudor: -21%

What do the screens show for `O=C1CCc2cc(S(=O)(=O)Nc3ccc(Cl)cc3)ccc2N1`?
JMJD2A Tudor: -1%

What do the screens show for `C=CCn1nc([N+](=O)[O-])nc1Sc1cccc2cccnc12`?
CtBP-E1A inh: -95*; HP1b binding inh: 19%; Six1-Eya2 blk: -94*; BAZ2B inh: -10%; G9a inh: -20%; JMJD2A Tudor: -11%

How did Cc1ccc(S(=O)(=O)N2CCN(c3nc(-c4cnccn4)nc4ccccc34)CC2)cc1 do in these assays?
HP1b binding inh: 53%; JMJD2A Tudor: -20%

How did CN(C)c1oc(-c2ccco2)nc1S(=O)(=O)c1ccc(Br)cc1 do in these assays?
CtBP-E1A inh: 13; HP1b binding inh: -24%; Six1-Eya2 blk: -2; BAZ2B inh: inconclusive; G9a inh: 1%[12.7 µM]; JMJD2A Tudor: inconclusive

Results for Cn1cccc1/C=C1\SC(=S)N(NC(=O)c2cccc(Cl)c2)C1=O ?
CtBP-E1A inh: -22; HP1b binding inh: inconclusive; Six1-Eya2 blk: inconclusive; BAZ2B inh: 28µM*; G9a inh: 22µM*; JMJD2A Tudor: 28µM*

How did O=S(=O)(Nc1cccc(-c2cn3c(n2)SCC3)c1)c1ccc(F)cc1F do in these assays?
CtBP-E1A inh: -2; HP1b binding inh: inconclusive; Six1-Eya2 blk: -27; BAZ2B inh: inconclusive; JMJD2A Tudor: inconclusive

What do the screens show for `CCn1c(C(C)NC(=O)c2ccccc2C)n[nH]c1=S` (stereo not given)?
HP1b binding inh: 45%; Six1-Eya2 blk: -2; BAZ2B inh: -12%; JMJD2A Tudor: inconclusive

How did O=S(=O)(Nc1ccc(F)cc1F)c1ccc(-n2cccn2)cc1 do in these assays?
HP1b binding inh: 26%; BAZ2B inh: -7%; G9a inh: -30%[59 µM]; JMJD2A Tudor: 1%

Results for CCN(CC)S(=O)(=O)c1ccc(N2CCc3ccccc3C2)nc1 ?
CtBP-E1A inh: -21; HP1b binding inh: 52%; Six1-Eya2 blk: 7; BAZ2B inh: 13%; G9a inh: 40µM*; JMJD2A Tudor: 19%

Results for Fc1ccc(CN2CCN(c3ncccn3)CC2)c(F)c1 ?
HP1b binding inh: -24%; Six1-Eya2 blk: 2; BAZ2B inh: 4%; JMJD2A Tudor: 18µM*

Results for Cc1ccc(-n2nc(C(=O)N(C)Cc3ccccc3)c3c4ccccc4n(C)c3c2=O)cc1 ?
HP1b binding inh: 24%; BAZ2B inh: 5%; G9a inh: -29%[59 µM]; JMJD2A Tudor: -7%

How did Cc1cccc(NC(=O)CN2C(=O)C3CC=CCC3C2=O)c1C (stereo not given) do in these assays?
CtBP-E1A inh: 14; Six1-Eya2 blk: -3

What do the screens show for `O=c1c2oc3ccccc3c2n(Cc2ccccc2F)c(=O)n1Cc1ccc2c(c1)OCO2`?
HP1b binding inh: 19%; BAZ2B inh: -5%; G9a inh: 9%[59 µM]; JMJD2A Tudor: -10%

What do the screens show for `CC(=O)C1=C(O)C(=O)N(c2ccc(Br)cn2)C1c1ccccc1[N+](=O)[O-]` (stereo not given)?
CtBP-E1A inh: -5; HP1b binding inh: 41%; Six1-Eya2 blk: 0; BAZ2B inh: -30%; G9a inh: 40µM*; JMJD2A Tudor: -22%

What do the screens show for `Fc1cccc(Cl)c1/C=C/c1cnc2ccccc2n1`?
CtBP-E1A inh: 11; HP1b binding inh: 28%; Six1-Eya2 blk: 3; BAZ2B inh: 5%; G9a inh: 50µM*; JMJD2A Tudor: 20%

How did O=C(NC1CC(=O)N(c2ccc(Cl)cc2)C1)c1ccc2c(c1)OCO2 (stereo not given) do in these assays?
HP1b binding inh: 12%; BAZ2B inh: 0%; G9a inh: 10%[59 µM]; JMJD2A Tudor: -10%

How did C=CCn1cccc(/C=C/C(=O)c2ccc(C(C)(C)C)cc2)c1=S do in these assays?
CtBP-E1A inh: -3; HP1b binding inh: inconclusive; Six1-Eya2 blk: 4; BAZ2B inh: 11µM*; G9a inh: inconclusive; JMJD2A Tudor: 32µM*
